Shown are actives, neighbours in structure and some others; about 18% of the full set was active somewhere.
IL-1B inflam inh = inhibitors of inflammasome signaling (IL-1 beta secretion); THP-1 LPS/ATP IL-1B secretion, AlphaLISA, 16 h; active compounds read low; activity change, % at 57.5 µM; AID 743279; actives 4.7% (n = 360,000); in the data active = activity change below about -50%; inconclusive = mostly about -30% to -49%
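Secreted IL-1B measured by AlphaLISA bead assay after 16 h compound exposure of THP-1 cells; compounds (final up to 57.5 uM) added 1 h before LPS (250 ng/mL) and ATP (1.25 mM) stimulation; lower signal means less secretion.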
Six1-Eya2 blk = blocks human Six1 binding to Eya2 | actives 0.56% (n = 360,000) | AlphaScreen GST-Six1/His-Eya2 binding, biochemical; active compounds read low | Q15475+O00167 | activity change, % (no concentration beside the values); in the data active = activity change below about -65%; inconclusive = mostly about -30% to -63%
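AlphaScreen with GST-Six1 and His-Eya2 (5X mix: 250 nM and 500 nM), glutathione donor and nickel acceptor beads; buffer 50 mM Tris pH 8.0, 300 mM NaCl, 1 mM TCEP; 1 h at 37 C in the dark.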
TDP1 inh = blocks human tyrosyl-DNA phosphodiesterase 1; Q9NUW8; recombinant TDP1, AlphaScreen DNA substrate cleavage; Potency, µM (doses to about 130 µM), without a hit: at the top dose activity change, negative = inhibition, usual class: inhibitors; actives 0.28% (n = 350,000); also: potency is read from the fitted curve at half-maximal effect; nearly all actives have a fitted effect of over 40% in size
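Signal: AlphaScreen proximity between streptavidin donor and anti-FITC acceptor beads on intact substrate. Reaction: Tdp1 1 nM, substrate 15 nM final, 5 min RT after 15 min compound preincubation.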
DT40 TDP1 no CPT = qHTS for Inhibitors of human tyrosyl-DNA phosphodiesterase 1 (TDP1): qHTS in cells in absence of CPT; actives 15% (n = 420,000); DT40 Tdp1-/- hTDP1 cells, no CPT, ATP luminescence, 48 h; Potency, µM (top dose mostly 46.2 µM), without a hit: top-dose activity change, negative = growth inhibition, hits mostly inhibitors; also: potency is read from the fitted curve at half-maximal effect; nearly all actives have a fitted effect of over 55% in size
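Stably hTDP1-transfected Tdp1-null chicken DT40 cells were treated with library compounds minus camptothecin and grown for at least 48 hr at 37 °C, after which cellular ATP was quantified by luminescence.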
CtBP-E1A inh = blocks the CtBP interaction with E1A; actives 0.49% (n = 340,000); AlphaScreen GST-E1A/His-CtBP binding, 1536-well; active compounds read low; activity change, % (test concentration not listed); in the data active = activity change below about -65%; inconclusive = mostly about -30% to -63%
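Homogeneous bead-based format: GST-tagged E1A captured on glutathione donor beads, His-tagged CtBP on nickel acceptor beads; compounds precede bead addition by 2 h at 37 °C.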
TDP1 cell CPT = growth inhibition of DT40 Tdp1-/-;hTDP1 cells with camptothecin (screen for TDP1 inhibitors); chicken DT40 Tdp1-/-;hTDP1 cells + 20 nM CPT, ATP luminescence, 48 h; Potency, µM (top dose mostly 46.2 µM), for the others: at the top dose activity change, negative = growth inhibition, most hits filed as inhibitors; actives 12% (n = 420,000); AID 686979; also: potency is read from the fitted curve at half-maximal effect; nearly all actives have a fitted effect of over 55% in size
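Chicken DT40 Tdp1-/- cells complemented with human TDP1, 400 cells/well, exposed to compounds plus 20 nM camptothecin for at least 48 h at 37 C; viability read as ATP content by CellTiter-Glo luminescence.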
An asterisk follows results filed as active; ? = inconclusive; · = no result given; [ ] = another dose, or the depositor's remark. Unless noted, calls follow the shape of the dose curve; as a rule, active = well fitted curve in the direction sought with a large enough effect; inconclusive = small, poorly fitted or top-dose-only effect, or another doubt; inactive = no such curve, though single readings can be large; an effect the other way counts as inactive or inconclusive. % is scaled to controls: 0 for no effect and ±100 for the full control effect.

SMILES	IL-1B inflam inh	Six1-Eya2 blk	TDP1 inh	DT40 TDP1 no CPT	CtBP-E1A inh	TDP1 cell CPT
O=Cc1cn(CC(=O)N2CCCc3ccccc32)c2ccccc12	18.8	3.4	2.4%	5.8µM*	2.4	5.8µM*
CCNc1nc2c(c(=O)n(C)c(=O)n2C)n1CC(O)COc1ccccc1 (stereo not drawn)	·	·	2.1%	·	·	·
COc1ccc(NC(=O)CSc2nc3ccccc3nc2N2CCCC2)c(OC)c1	7.3	3.9	·	?	5.8	?
CC1CN(c2nc3ccccc3nc2SCC(=O)Nc2cccc(C(F)(F)F)c2)CC(C)O1 (stereo not drawn)	4.4	18.2	·	25.9µM*	11.8	14.6µM*
CC(C)c1ccc(/C=C/C(=O)Nc2ccc(CN3CCOCC3)cc2)cc1	-93.8*	-6.4	5.1%	13µM*	4.4	8.2µM*
CC(=O)c1ccc(N(C(=O)CNC(=O)c2ccco2)C(C(=O)NC2CCCC2)c2cccnc2)cc1 (stereo not drawn)	-3.4	3.3	0.3%[0.0935 µM]	9.3%	-11.6	5.7%
COc1ccccc1CNc1nc2cc(-c3ccc(OC)c(OC)c3)sc2c(=O)n1C	-19.4	-5.0	·	16.4µM*	-5.6	23.1µM*
Cc1cccc(/C(N)=N/OC(=O)c2ccoc2C)c1	-0.7	-6.0	·	?	5.6	0.651µM*
CC(=O)Nc1ccc(C(=O)Nc2ccc(S(=O)(=O)Nc3nccc(C)n3)cc2)cc1	4.7	3.2	·	27.0%	-2.1	-3.0%
O=C(CCn1c(=S)[nH]c2ccccc2c1=O)N1CCCCC1	-3.4	3.2	-1.4%	-13.8%	·	-2.9%
Cc1nn(C)cc1C(C)NCc1c(C(=O)N2CCCCCCC2)nc2ccc(Cl)cn12 (stereo not drawn)	3.8	3.3	·	-22.6%	·	-2.6%
COc1ccc(NS(=O)(=O)Cc2ccccc2)cc1OC	0.0	-3.5	2.3%	-20.4%	0.8	-10.7%
OC1(c2cccs2)CN(c2ccc(Cl)cc2)C2=[N+]1CCCS2 (stereo not drawn)	0.0	-0.8	-2.3%	7.3%	-2.2	3.0%
c1ccc(-c2sc3ccccc3c2-c2ccc(OCCN3CCCC3)cc2)cc1	?	-20.1	9.1%	14.6µM*	-4.2	20.6µM*
COc1cc(-c2nc3ccc(Cl)cn3c2Nc2ccc3c(c2)OCO3)ccc1O	·	·	9.3%	13µM*	·	14.6µM*
N#CC1(c2ccc(NC(=O)c3ccccc3F)cc2)CCCC1	-68.5*	29.6	0.0%	?	0.2	?
CC(C)C(=O)Nc1cccc(NC(=S)NC(=O)c2cccs2)c1	-2.7	0.0	2.9%	-24.0%	-2.2	-2.3%
CCOC(=O)c1cccc(NC(=O)c2cnc3ccccc3n2)c1	-12.7	-8.7	3.9%	25.9µM*	-6.7	?
CCc1ccccc1N=Cc1c(C)c(C#N)c2[nH]c3ccccc3n2c1=O	0.0	2.3	·	-0.4%	-0.7	-8.2%
CCOC(=O)[C@]12CCC=C1N(CCC1=CCCCC1)C(=O)[C@H](CC(=O)NCc1cccc(C(F)(F)F)c1)C2	-21.5	3.9	·	20.6µM*	-0.5	?
O=C(CCl)NC1(C(=O)O)CCCC1	-1.5	3.7	·	-4.3%	5.4	5.4%
C#CCOCCOCCOCCNc1nc(N2CCN(C(=O)CCCCCCCCCCNC(=O)[C@H](CCCN=C(N)N)n3cc(C[C@@H](C)CC)nn3)CC2)nc(N2CCN(C(=O)CCCCCCCCCCNC(=O)[C@@H]([C@H](C)CC)n3cc(CCCCCN)nn3)CC2)n1	·	·	17.4%	·	·	·
CCCCNc1nnc(SCC(=O)N2CCN(S(=O)(=O)c3ccc4ccccc4c3)CC2)s1	-54.4*	-9.0	-1.1%	23.1µM*	-0.5	?
CCCC(=O)c1ccc(OC(=O)c2c(-c3ccccc3Cl)noc2C)cc1	·	·	-7.8%	?	·	?
CC(C)(O)[C@@H]1CC(=O)[C@]2(C)[C@H](CC[C@@]3(C)[C@H](c4ccoc4)OC(=O)[C@H]4O[C@]432)[C@@]1(C)/C=C\C(=O)O	19.0	7.4	1.1%	3.0%	4.7	6.2%
SMILES	IL-1B inflam inh	Six1-Eya2 blk	TDP1 inh	DT40 TDP1 no CPT	CtBP-E1A inh	TDP1 cell CPT
COc1ccc(NC(=O)CC2C(=O)N(c3ccccc3)C(=O)N2CCc2cccs2)cc1 (stereo not drawn)	-28.7	-3.8	0.0%	1.4%	-15.6	-20.9%
CCN(CC)CCNC(=O)c1ccc(N2CCCCC2)c(NS(=O)(=O)c2ccc(C)cc2)c1	-28.3	-0.5	0.0%	20.6µM*	-9.8	25.9µM*
COC[C@H]1CCCN1c1ccc2c(c1)O[C@@H](COCc1ccccc1)CN([C@H](C)c1ccccc1)S2(=O)=O	-8.9	2.8	·	13µM*	-26.9	9.2µM*
Cc1ccccc1C(=O)c1c[nH]c(C(=O)N2CCN(c3ccccc3F)CC2)c1	-66.2*	-19.6	2.9%	14.6µM*	7.7	18.4µM*
COc1ccc(-n2ccn(CC(=O)NCc3ccc(C)cc3)c(=O)c2=O)cc1OC	·	·	0.0%	-3.2%	·	-2.9%
CN(C)c1cc2c(cc1NC(=O)c1ccc(F)cc1)n(C)c(=O)n2C	·	·	3.7%	23.1µM*	·	?
Cc1ccc(S(=O)(=O)Nc2ccc3c(c2)n(C)c(=O)n3C)c(C)c1	38.0	-7.7	-2.4%	20.6µM*	5.4	?
O=C(c1ccc(OC2CCN(Cc3ccc(C(F)(F)F)cc3)CC2)cc1)N1CCCCC1	4.0	2.0	2.8%	20.6µM*	3.1	?
Nc1c(C(=O)Nc2ccc(Br)cc2)sc2nc(-c3ccco3)ccc12	8.1	17.7	2.9%	14.6µM*	12.0	?
Cc1ccc(C(C)C)c(OCC(=O)N2CCC(c3nc4ccccc4o3)CC2)c1	·	·	3.6%	14.6µM*	·	?
Cc1[nH]c2c(ccc3ccccc32)c1C1C(CCN)C1(C)C (stereo not drawn)	?	?	8.1%	23.1µM*	-24.6	?
[N-]=[N+]=NC[C@H](c1ccccc1)N1CCN(Cc2ccccc2)CCC1=O	-3.7	3.0	·	-1.6%	0.5	-6.7%
CN(C)c1ccc(/C=C/c2cccc3cc4ccccc4nc23)cc1	·	·	·	0.126µM*	·	0.1µM*
Cc1ccc(S(=O)(=O)Nc2ccccc2NS(=O)(=O)c2ccc(C)cc2)cc1	28.1	0.1	·	-11.9%	2.3	-10.1%
